Activity calls are given as the source filed them.
Tests used:
[1] = binders of probe aFSTL3 on microarray, primary screen, stem cell growth factor project, biochemical, small-molecule microarray, fluorescence 635/667 (AID 1064); conditions: higher = more signal;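 further: measures binding of the biotinylated anti-FSTL3 antibody to printed compounds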
[2] = binders from COS7 lysate, DM2A8 probe, primary screen, torsin A project, cell lysate, small-molecule microarray, fluorescence 635/667 (AID 1065); conditions: higher = more signal, COS7 lysate expressing mutant human TOR1A
[3] = binders of probe aFGF2 on microarray, primary screen, stem cell growth factor project, biochemical, small-molecule microarray, fluorescence 635/667 (AID 1067); conditions: higher = more signal;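 further: measures binding of biotinylated aFGF2 protein to printed compounds on slides; z-score merges feature fluorescence and signal-to-noise across triplicate slides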
[4] = binders of probe aFGF10 on microarray, primary screen, stem cell growth factor project, biochemical, small-molecule microarray, fluorescence 635/667 (AID 1071); conditions: higher = more signal;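 further: score merges 667 nm spot intensity and signal to noise from triplicate slides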
[5] = target: Neurogenic locus notch homolog protein 2 (Homo sapiens) (UniProt Q04721); experiment: Notch2 binders on small-molecule microarrays, primary screen, biochemical, small-molecule microarray, 635 nm fluorescence, stem cell growth factors (AID 1073); conditions: Notch2 binding, higher = more signal
[6] = target: Pro-neuregulin-1, membrane-bound isoform (Homo sapiens) (UniProt Q02297); experiment: NRG1 binders on small-molecule microarrays, primary screen, psychiatric disease protein project, biochemical, small-molecule microarray, fluorescence 635/667 (AID 1075); conditions: NRG1 binding, 635 nm fluorescence, higher = more signal;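 further: score combines 667 nm spot fluorescence with signal to noise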
[7] = tested on: Neuregulin-1 EGF-like domain; experiment: binders of neuregulin-1 EGF-like domain, primary screen, biochemical, small-molecule microarray, 635 nm fluorescence (AID 1081); conditions: small-molecule microarray binding, higher = more signal;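 further: binding of the protein to compounds printed on small-molecule microarray slides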
[8] = FRG1 promoter luciferase signal modulators, primary screen, FRG1 inhibition for FSHD, cell-based, C2C12 myotubes, firefly/Renilla luciferase, luminescence (AID 1084); conditions: higher = more signal, called active from +8 up or from −8 down
[9] = binders of probe aFST on microarray, primary screen, stem cell growth factor project, biochemical, small-molecule microarray, fluorescence 635/667 (AID 1086); conditions: higher = more signal;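 further: score merges 667 nm fluorescence with signal-to-noise of each printed compound spot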
[10] = binders of probe aHhip on microarray, primary screen, stem cell growth factor project, biochemical, small-molecule microarray, fluorescence 635/667 (AID 1087); conditions: higher = more signal;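 further: score merges spot fluorescence at 667nm with spot signal to noise ratio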

Chain of Neurogenic locus notch homolog protein 2 (Homo sapiens) (Q04721 whole entry, looked up, canonical isoform): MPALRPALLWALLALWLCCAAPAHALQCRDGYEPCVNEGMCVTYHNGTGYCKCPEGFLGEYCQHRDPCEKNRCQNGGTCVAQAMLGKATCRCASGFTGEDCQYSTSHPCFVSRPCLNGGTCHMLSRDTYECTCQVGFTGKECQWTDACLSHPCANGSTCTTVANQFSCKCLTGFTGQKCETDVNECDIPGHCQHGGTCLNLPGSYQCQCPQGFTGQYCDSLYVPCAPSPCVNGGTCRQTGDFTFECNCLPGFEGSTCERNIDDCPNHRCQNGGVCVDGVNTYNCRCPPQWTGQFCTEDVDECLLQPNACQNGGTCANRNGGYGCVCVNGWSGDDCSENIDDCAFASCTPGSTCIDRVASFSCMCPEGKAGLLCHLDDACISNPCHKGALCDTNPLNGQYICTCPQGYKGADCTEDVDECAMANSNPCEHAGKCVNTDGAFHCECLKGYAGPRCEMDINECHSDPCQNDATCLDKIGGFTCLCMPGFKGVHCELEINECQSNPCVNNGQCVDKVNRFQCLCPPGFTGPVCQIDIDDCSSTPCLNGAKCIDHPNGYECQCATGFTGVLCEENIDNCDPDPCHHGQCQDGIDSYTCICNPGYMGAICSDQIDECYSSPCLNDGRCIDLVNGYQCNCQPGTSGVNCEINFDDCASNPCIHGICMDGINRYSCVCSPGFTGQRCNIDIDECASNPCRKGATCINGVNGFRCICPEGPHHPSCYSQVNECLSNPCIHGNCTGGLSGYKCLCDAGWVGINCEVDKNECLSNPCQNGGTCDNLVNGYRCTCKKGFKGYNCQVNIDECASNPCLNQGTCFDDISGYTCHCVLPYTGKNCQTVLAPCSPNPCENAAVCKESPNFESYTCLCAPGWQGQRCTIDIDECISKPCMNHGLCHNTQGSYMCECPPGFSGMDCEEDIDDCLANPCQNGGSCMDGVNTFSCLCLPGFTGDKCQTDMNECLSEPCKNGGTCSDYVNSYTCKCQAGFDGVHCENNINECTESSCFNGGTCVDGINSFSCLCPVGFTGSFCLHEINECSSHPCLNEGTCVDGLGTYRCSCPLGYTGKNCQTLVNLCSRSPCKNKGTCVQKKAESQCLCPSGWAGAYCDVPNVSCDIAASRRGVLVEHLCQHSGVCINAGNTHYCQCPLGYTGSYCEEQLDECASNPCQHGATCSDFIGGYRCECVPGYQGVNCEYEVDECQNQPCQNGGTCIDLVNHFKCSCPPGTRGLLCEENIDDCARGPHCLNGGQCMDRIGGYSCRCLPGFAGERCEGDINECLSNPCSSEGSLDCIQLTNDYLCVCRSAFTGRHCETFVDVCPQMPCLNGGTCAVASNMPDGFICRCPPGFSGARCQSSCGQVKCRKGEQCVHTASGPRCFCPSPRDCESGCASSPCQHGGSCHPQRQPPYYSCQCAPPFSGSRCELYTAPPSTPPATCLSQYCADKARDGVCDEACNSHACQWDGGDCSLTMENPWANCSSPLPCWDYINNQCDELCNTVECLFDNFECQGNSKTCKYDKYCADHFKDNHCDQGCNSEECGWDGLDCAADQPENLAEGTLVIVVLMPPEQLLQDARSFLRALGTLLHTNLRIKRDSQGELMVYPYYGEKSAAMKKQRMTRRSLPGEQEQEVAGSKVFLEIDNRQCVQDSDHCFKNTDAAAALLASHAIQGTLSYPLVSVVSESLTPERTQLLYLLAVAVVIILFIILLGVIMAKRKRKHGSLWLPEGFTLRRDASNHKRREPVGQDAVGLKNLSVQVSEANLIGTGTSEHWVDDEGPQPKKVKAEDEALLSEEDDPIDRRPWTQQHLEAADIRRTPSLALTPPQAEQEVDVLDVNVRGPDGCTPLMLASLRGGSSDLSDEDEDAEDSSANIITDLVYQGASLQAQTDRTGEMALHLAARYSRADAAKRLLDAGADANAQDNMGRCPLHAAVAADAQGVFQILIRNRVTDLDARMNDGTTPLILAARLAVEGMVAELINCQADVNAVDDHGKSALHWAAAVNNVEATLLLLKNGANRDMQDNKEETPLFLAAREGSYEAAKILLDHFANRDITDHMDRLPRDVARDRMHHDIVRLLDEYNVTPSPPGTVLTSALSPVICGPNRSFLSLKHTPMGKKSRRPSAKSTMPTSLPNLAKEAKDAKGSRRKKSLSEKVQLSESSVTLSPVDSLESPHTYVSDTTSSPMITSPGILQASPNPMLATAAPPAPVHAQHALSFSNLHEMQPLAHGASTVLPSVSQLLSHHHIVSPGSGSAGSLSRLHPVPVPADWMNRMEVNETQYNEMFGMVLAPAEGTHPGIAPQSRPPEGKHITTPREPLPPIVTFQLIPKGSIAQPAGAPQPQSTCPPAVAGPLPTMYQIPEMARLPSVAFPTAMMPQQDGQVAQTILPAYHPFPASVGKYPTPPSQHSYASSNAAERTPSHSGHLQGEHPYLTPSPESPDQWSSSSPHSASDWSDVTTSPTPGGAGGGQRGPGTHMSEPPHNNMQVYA
Chain of Pro-neuregulin-1, membrane-bound isoform (Homo sapiens) (Q02297 whole entry, looked up, the tested form may be a part, canonical isoform): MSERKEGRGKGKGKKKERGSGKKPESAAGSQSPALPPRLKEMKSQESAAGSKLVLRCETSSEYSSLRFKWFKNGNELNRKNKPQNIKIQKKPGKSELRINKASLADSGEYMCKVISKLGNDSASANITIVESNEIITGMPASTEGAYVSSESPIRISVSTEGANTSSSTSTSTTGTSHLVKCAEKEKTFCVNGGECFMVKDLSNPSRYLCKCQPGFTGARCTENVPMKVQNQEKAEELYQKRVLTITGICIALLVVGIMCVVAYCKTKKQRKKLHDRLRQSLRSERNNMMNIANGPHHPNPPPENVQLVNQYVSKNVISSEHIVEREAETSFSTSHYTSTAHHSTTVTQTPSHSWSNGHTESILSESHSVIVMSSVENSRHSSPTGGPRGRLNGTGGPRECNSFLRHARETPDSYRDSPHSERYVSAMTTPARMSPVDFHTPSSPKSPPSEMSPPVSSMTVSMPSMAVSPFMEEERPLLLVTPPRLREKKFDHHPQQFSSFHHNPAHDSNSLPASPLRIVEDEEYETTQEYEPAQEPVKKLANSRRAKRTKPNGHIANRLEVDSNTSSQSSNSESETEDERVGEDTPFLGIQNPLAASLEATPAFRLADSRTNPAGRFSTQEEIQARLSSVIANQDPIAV

Row | SMILES | composite z-score [1] | composite z-score [2] | composite z-score [3] | composite z-score [4] | composite z-score [5] | composite z-score [6] | composite z-score [7] | z-score [8] | composite z-score [9] | composite z-score [10]
1 | CC(C)NC(=O)[C@@H]1c2ccccc2C(=O)N(Cc2cc(C(F)(F)F)cc(C(F)(F)F)c2)[C@H]1c1ccc(CO)cc1 | 0.27 | 0.255 | 0.0032 | -0.0264 | 0.805 | 0.104 | 0.663 | 0.306 (inactive) | 0.619 | 0.0596
2 | CN1C(=O)C2C=CC(C(O)c3ccc(F)cc3)N(N3CCCCC3)C2C1=O (stereo not given) | 1.1 | 1.72 | 0.344 | 0.139 | 1.44 | 1.17 | 1.19 | 0.532 (inactive) | 0.713 | 0.0274
3 | COC(=O)[C@@]1(Cc2ccc(F)cc2)[C@H]2c3cc(C(=O)N(C)C)n(CCSCCO)c3C[C@H]2CN1C(=O)c1ccccc1 | 0.304 | 0.273 | 0.203 | 0.487 | 1.36 | 1.95 | 0.943 | 1.29 (inactive) | 0.568 | -0.0029
4 | COc1cc(C(O)C2C=CC3C(=O)N(C)C(=O)C3N2NC(=O)OC(C)(C)C)cc(OC)c1OC (stereo not given) | 0.425 | -0.27 | 0.265 | 0.469 | 1.38 | 2.13 | 1.38 | -0.167 (inactive) | 0.935 | 0.122
5 | COC(=O)[C@]1(Cc2ccccc2CN=[N+]=[N-])N=C(c2ccc(OCCCO)cc2)O[C@@H]1c1ccccc1CN=[N+]=[N-] | 0.409 | -0.119 | -0.087 | 0.013 | -0.443 | 0.726 | 1.28 | -0.904 (inactive) | -0.117 | -0.0994
6 | C=C(COC)C(=O)CC[C@H](OC(=O)c1ccccc1-c1ccccc1C(=O)O)c1ccc(OCCO)cc1 | -0.249 | 1.42 | -0.0729 | 0.512 | -0.0342 | 1.09 | 1.11 | 0.552 (inactive) | 0.347 | -0.236
7 | CCCC=C(CCC)[C@@H](NS(=O)(=O)c1ccccc1)c1ccc(C(F)(F)F)cc1 | -0.201 | 0.322 | 0.174 | 0.96 | 1.55 | 1.52 | 1.13 | -2.28 (inactive) | 1.05 | 0.28
8 | CN(C)CCCCNC(=O)[C@H]1C[C@H]2C(=O)N[C@@H](CCCC[N+](C)(C)C)C(=O)N2[C@H]1c1cccc(OCCO)c1 | -0.235 | 1.09 | -0.116 | -0.0012 | -0.606 | 0.417 | 1.26 | 2.9 (inactive) | -0.268 | -0.0994
9 | O=C1OCCC=C[C@H]2OC34C=CCN(Cn5nnc6ccccc65)C(=O)[C@H]3N(CCCCCO)C(=O)[C@@H]4C12 (stereo not given in full) | 0.122 | 1.66 | -0.176 | -0.328 | -0.407 | 2.18 | 1.48 | -0.21 (inactive) | -0.118 | -0.306
10 | COc1ccc(C#Cc2ccc3c(c2)[C@]2(C(=O)N3)[C@H](C(=O)O)[C@H]3C(=O)O[C@H](c4ccccc4)[C@H](c4ccccc4)N3[C@@H]2c2ccc(OCCO)cc2)cc1 | -0.397 | 0.959 | -0.0344 | 0.903 | 0.357 | 1.88 | 0.976 | -0.176 (inactive) | 0.794 | 0.122
11 | O=C(CS)NCCCCCNC(=O)[C@@H]1C[C@@H]2C(=O)N3CCC[C@H]3C(=O)N2[C@@H]1c1ccc(O)cc1 | 0.344 | 0.282 | -0.0333 | 0.354 | -0.677 | 0.33 | 1.32 | 0.0995 (inactive) | -0.0412 | 0.127
12 | C[C@@]1([C@@H](NC(=O)c2cccs2)c2ccc(-c3ccccc3)cc2)C[C@H]1C1CCCCC1 | -0.11 | -1.29 | -0.428 | -0.376 | -0.41 | 0.783 | -0.253 | 2.66 (inactive) | -0.232 | -0.523
13 | [N-]=[N+]=NCc1ccccc1C[C@]1(C(=O)NCCN2CCOCC2)N=C(c2ccc(OCCCO)cc2)O[C@H]1c1ccccc1 | 0.081 | 0.205 | -0.0085 | 0.713 | 0.0617 | 1.32 | 1.26 | -0.849 (inactive) | 0.632 | -0.0296
14 | COC(=O)[C@@]1(Cc2ccccc2)[C@H]2c3cc(C(=O)N(C)C)n(Cc4ccccn4)c3C[C@H]2CN1C(=O)c1ccccc1 | 0.907 | 1.6 | 0.305 | 0.76 | 1.15 | 2.33 | 1.31 | 1.01 (inactive) | 1.27 | 0.0302
15 | O=C1C[C@@](C(=O)O)(c2ccc([N+](=O)[O-])cc2)[C@@H](c2ccc(CO)cc2)N1CC12CC3CC(CC(C3)C1)C2 | 0.524 | 0.603 | -0.009 | 0.527 | 1.13 | 1.38 | 1.12 | -2.54 (inactive) | 0.49 | -0.196
16 | COc1ccccc1CN1C(=O)c2ccccc2[C@@H](C(=O)NCC(C)C)[C@@H]1c1ccc(CO)cc1 | 0.482 | -0.117 | 0.0342 | -0.0779 | 1.07 | 0.869 | 0.7 | -1.97 (inactive) | 0.0346 | -0.0994
17 | CN1C(=O)C2C=CC(C(O)c3cccc4ccccc34)N(NC(=O)OC(C)(C)C)C2C1=O (stereo not given) | 1.07 | 1.79 | 0.194 | 0.586 | 1.37 | 2.11 | 1.15 | 0.93 (inactive) | 1.4 | -0.0296
18 | NC(=O)[C@H]1[C@@H]2C(=O)O[C@@H](c3ccccc3)[C@@H](c3ccccc3)N2[C@@H](c2ccc(O)cc2)[C@]12C(=O)Nc1ccc(C#CC3(O)CCCCCC3)cc12 | 0.0918 | 0.417 | -0.0454 | 0.607 | 1.35 | 1.5 | 1.35 | -1.46 (inactive) | 0.617 | 0.233
19 | C=CCNC(=O)[C@@H]1[C@H]2C(=O)O[C@H](c3ccccc3)[C@H](c3ccccc3)N2[C@H](c2ccc(O)cc2)[C@@]12C(=O)Nc1ccc(C#CCCO)cc12 | 0.0065 | -0.395 | -0.13 | 0.508 | -1.34 | 1.37 | -0.353 | -0.0378 (inactive) | -1.05 | -0.251
20 | C#CCNS(=O)(=O)N(C)C | -0.49 | 0.0943 | -0.0291 | 0.276 | 0.707 | 0.174 | 0.774 | -0.533 (inactive) | -0.136 | 0.208
21 | COCCOC(=O)N1C(=O)[C@@]2(c3cc(C#CCNC(N)=O)ccc31)[C@H](C(N)=O)[C@H]1C(=O)O[C@H](c3ccccc3)[C@H](c3ccccc3)N1[C@@H]2c1ccc(OCCO)cc1 | -0.147 | 0.0525 | -0.0139 | 0.309 | 1.16 | 0.564 | 0.342 | 1.34 (inactive) | 0.459 | -0.0427
22 | [N-]=[N+]=NCc1ccccc1C[C@]1(C(=O)NCCN2CCOCC2)COC(c2ccc(OCCCO)cc2)=N1 | 0.186 | 1.25 | -0.0647 | 0.121 | 0.973 | 1.02 | 1.2 | -2.23 (inactive) | 0.817 | -0.0645
23 | Cc1ccc(-c2cccc(=O)o2)cc1 | 0.139 | -0.549 | -0.0973 | -0.304 | -0.351 | -0.411 | -0.596 | 5.3 (inactive) | 0.121 | -0.353
24 | COc1ccc(C(=O)Nc2ccc(CN3C(=O)[C@@]4(O[C@@H](CC(=O)N5Cc6ccccc6C[C@H]5CO)[C@H]([Si](C)(C)c5ccc(OC)cc5)[C@H]4C)c4ccccc43)cc2)cc1 | -0.313 | 0.17 | 0.0275 | 0.158 | -0.0395 | 0.822 | 1.1 | -4.29 (inactive) | 0.185 | -0.173
25 | CCCCC=C[C@@H](NC(=O)CCc1ccccc1)c1ccccc1 | 0.0413 | 1.04 | 0.0601 | 0.404 | 1.11 | 1.23 | 1.24 | -1.42 (inactive) | 0.843 | 0.316
26 | Cc1ccccc1C(O)C1C=CC2C(=O)N(Cc3ccccc3)C(=O)C2N1n1cnnc1 (stereo not given) | -0.281 | 0.34 | -0.0085 | 0.304 | 1.02 | 1.03 | 0.92 | 0.253 (inactive) | 0.475 | 0.0053
27 | Cc1ccc(S[C@]2(C(=O)O)CC(=O)N(Cc3ccccc3C(F)(F)F)[C@@H]2c2ccc(CO)cc2)cc1 | 0.405 | -0.138 | -0.172 | -0.338 | -1.11 | -0.343 | 0.508 | -0.383 (inactive) | -0.49 | -0.374
